Potency and activity change, negative = cytotoxic data for 40 compounds are collected here from PubChem BioAssay (NCATS).

Records with an inconclusive call do not appear. Where a call stands in place of a potency, no number is given. Activity calls are given as the source filed them. The call rests on the fitted dose curve; in most records, active means well fitted cell-killing curve with a large enough effect; inconclusive means small, poorly fitted or top-dose-only effect; inactive means flat fitted curve, though single readings scatter.
Potency means the concentration at half of the fitted maximal effect.

The assay in a line: qHTS of pediatric cancer cell lines to identify multiple opportunities for drug repurposing: Primary screen for U-2 OS cells (AID 1347096). Further: nearly all actives have a fitted effect of over 50% in size. As to conditions: U-2 OS viability, CellTiter-Glo luminescence, 48 h; series mostly up to 46 µM. The text has this: Drug repurposing or repositioning has been offered as a strategy for drug development in oncology programs. This approach has special potential for childhood cancers and other rare or orphan diseases, where the expected return on new drug development has been a disincentive to pharmaceuticals.
In this project we exploit the poly-pharmacology of drugs to discover new indications via phenotypic screening of a panel of 19 well-characterized cell lines derived from solid tumors seen in children and adolescents. The goal is to identify approved drugs with previously unrecognized anticancer properties that has the potential to reveal new mechanisms and biological processes involved in carcinogenesis or drug resistance. We employed a titration-based paradigm (quantitative high-throughput screening or qHTS), where all compounds were tested at multiple concentrations for their effect on cell viability. Concentration-response curves (CRCs) were derived directly from the primary screen, and both potency and efficacy values were used to identify compounds with robust bioactivity profiles. We screened the NIH Chemical Genomics Center (NCGC) Pharmaceutical Collection (NPC) and Mechanism Interrogation Plate (MIPE) small molecule collections of approved and investigational compounds against these cell lines; and measured metabolically active cells after 48 hours of compound treatment as a proxy for cell viability.
Assay Submitter: Nathalia J. Martinez, National Center for Advancing Translational Sciences, National Institutes of Health, Rockville, MD, USA; email: natalia.martinez@nih.gov
[1] Shen, M et al. Quantitative high-throughput phenotypic screening of pediatric cancer cell lines identifies multiple opportunities for drug repurposing. Oncotarget 2017 Dec 19;9(4):4758-4772. PMID 29435139.
The cells were obtained from University of North Carolina (UNC), Pediatric Preclinical Testing Program (PPT), and Coriell Institute (CI).
qHTS cell viability assay:
Cells were assayed in growth media at a density of 500-1,000 cells/well. Five microliters of cells were dispensed into 1,536-well, white, solid-bottom, TC-treated plates (Greiner Bio One) using a multidrop dispenser and incubated at 37 degrees C, 5% CO2, under a humidified atmosphere for 5 hours. Twenty-three nanoliters of compounds and controls (neutral control DMSO or positive control bortezomib at final concentration of 2.3 µM) were subsequently transferred by Kalypsys pintool. For primary screens, the MIPE collection was tested at 11-point dilutions (final concentrations range from 0.78 nM to 46 µM) and the NPC collection at 8-point dilutions (final concentrations range from 0.59 nM to 46 µM). Compounds tested in follow-up screens were assayed at 11-point dilutions. Cells were incubated for 48 hours, followed by addition of 3 µL of CellTiter-Glo (Promega). After a 15 min incubation at room temperature, samples were analyzed for luminescence intensity using a ViewLux High-throughput CCD imager equipped with clear filters.
(In qHTS, concentration-response curves come from the screen itself.)
`CCN(CC)CCNC(=O)c1c(C)[nH]c(/C=C2\C(=O)Nc3ccc(F)cc32)c1C`: the Potency is 21.1 µM (active). On the same count and under the same terms, for `NC(=O)c1ncn([C@@H]2O[C@H](CO)[C@@H](O)[C@H]2O)n1` the value was “inactive”; for `NS(=O)(=O)c1cc2c(cc1Cl)NC(CSCc1ccccc1)=NS2(=O)=O`, “inactive”; for `Cc1cccc(C)c1NC(=O)CN(CC(=O)O)CC(=O)O`, “inactive”. In the case of `COC(=O)C1=C(C)NC(C)=C(C(=O)OC)C1c1ccccc1[N+](=O)[O-]`, the Potency result is “inactive”. On to `C[C@H](N)[C@H](O)c1cccc(O)c1`, for which the Potency entry is “inactive”.

`C=Cc1c(C)c2cc3[nH]c(cc4nc(cc5nc(cc1[nH]2)C(C)=C5CCC(=O)O)C(CCC(=O)O)=C4C)c(C)c3C=C`: the Potency result was “inactive”.

Take `N[C@H]1C(O)O[C@H](CO)[C@@H](O)[C@@H]1O` (stereo not given in full): the Potency result was “inactive”. On the same count and under the same terms, for `CC(=O)NC(Cc1ccccc1)C(=O)O` (stereo not given) the value was “inactive”; for `c1ccc2c(CC3=NCCN3)cccc2c1`, “inactive”. As for `CCN(CC)CCCC(C)Nc1c2ccc(Cl)cc2nc2ccc(OC)cc12` (stereo not given), the Potency entry was “inactive”. Take `CS(=O)(=O)c1ccc([C@@H](O)[C@@H](CF)NC(=O)C(Cl)Cl)cc1`: the Potency result is “inactive”.

Turning to `CN(C)CCC=C1c2ccccc2CCc2ccccc21`, the Potency entry was “inactive”. Same read-out and setting: for `CCCCN1CCCC[C@H]1C(=O)Nc1c(C)cccc1C` the value was “inactive”. Turning to `CC(COc1ccccc1)NC(C)C(O)c1ccc(O)cc1` (stereo not given), the Potency result is “inactive”. As for `CN(C)CCCN1c2ccccc2CCc2ccccc21`, the Potency result is “inactive”. The same measure, in the same setting: for `COc1ccc2c(c1)C(=O)N(CCc1ccc(S(=O)(=O)NC(=O)NC3CCCCC3)cc1)C(=O)C2(C)C` the value was “inactive”; for `OCC(CO)N[C@H]1C[C@](O)(CO)[C@@H](O)[C@H](O)[C@H]1O`, “inactive”; for `CC1(C)CO[C@@H](CC(=O)O)CN1`, “inactive”. As to `CC(C)(C)NCC(O)COc1ccc(NC(=O)NC2CCCCC2)cc1` (stereo not given), the Potency result was “inactive”.

For `CCCCc1ncc(/C=C(\Cc2cccs2)C(=O)O)n1Cc1ccc(C(=O)O)cc1`, the Potency entry is “inactive”. `Oc1cccc(O)c1`: the Potency result was “inactive”. Consider `CCOc1nc2cccc(C(=O)O)c2n1Cc1ccc(-c2ccccc2-c2nn[nH]n2)cc1`, for which the Potency result was “inactive”.

Take `CNCC(O)c1ccc(O)c(O)c1` (stereo not given): the Potency result was “inactive”. The same measure, in the same setting: for `CNC(=O)Oc1ccc2c(c1)[C@]1(C)CCN(C)[C@@H]1N2C` the value was “inactive”; for `CCC(=O)c1ccc(O)cc1`, “inactive”; for `C[C@]12CC[C@@H]3c4ccc(O)cc4CC[C@H]3[C@@H]1CCC2=O`, “inactive”. For the compound `N[C@@H](CSSC[C@H](N)C(=O)O)C(=O)O`, the activity change, negative = cytotoxic was 6.12% [at 0.597 µM] (inactive). With `COc1cc(C(=O)N2CCOCC2)cc(OC)c1OC`, the Potency result was “inactive”.

Consider `O=S(=O)(O)NC1CCCCC1`, for which the Potency result is “inactive”.

Take `O=C(Oc1ccccc1C(=O)O)c1ccccc1O`: the Potency entry was “inactive”.

As for `N[C@@H](CSCCCO)C(=O)O`, the Potency result was “inactive”.

Turning to `NCCNCCNCCN`, the Potency entry was “inactive”.

As for `N[C@H](C(=O)O)c1ccc(O)cc1`, the Potency result is “inactive”. With `O=C(O)Cc1sc(-c2ccccc2)nc1-c1ccc(Cl)cc1`, the Potency entry was “inactive”.

In the case of `Cc1ccc(C(C)C)cc2c(C)ccc1-2`, the Potency result was “inactive”. Still for that read-out and setting: for `CCN(CC)CCNC(=O)c1cc(Cl)c(N)cc1OC` the value was “inactive”; for `CC(C(O)c1ccc(O)cc1)N1CCC(Cc2ccccc2)CC1` (stereo not given), “inactive”.

Take `Nc1ccc(S(=O)(=O)Nc2nccs2)cc1`: the Potency entry is “inactive”. Same read-out and setting: for `O=c1cc(CO)occ1O` the value was “inactive”.
